Most compounds without a hit are left out; they make up all but 1.4% or so of the library.
EPAC2 antag: EPAC2 (human) antagonism; EPAC2 GEF exchange of Rap1B-BODIPY-GDP, fluorescence; Potency, µM (doses to about 114 µM), most hits filed as inhibitors; 360,000 compounds, 0.18% hits; also: nearly all actives have a fitted effect of over 45% in size
USP1 inh: inhibitors of human USP1/UAF1 deubiquitinase; O94782; recombinant USP1/UAF1, Ub-Rhodamine cleavage fluorescence; Potency, µM (doses to about 57.1 µM), hits mostly inhibitors; 390,000 compounds, 0.23% hits; also: nearly all actives have a fitted effect of over 60% in size
Target sequence (O94782 whole entry, looked up): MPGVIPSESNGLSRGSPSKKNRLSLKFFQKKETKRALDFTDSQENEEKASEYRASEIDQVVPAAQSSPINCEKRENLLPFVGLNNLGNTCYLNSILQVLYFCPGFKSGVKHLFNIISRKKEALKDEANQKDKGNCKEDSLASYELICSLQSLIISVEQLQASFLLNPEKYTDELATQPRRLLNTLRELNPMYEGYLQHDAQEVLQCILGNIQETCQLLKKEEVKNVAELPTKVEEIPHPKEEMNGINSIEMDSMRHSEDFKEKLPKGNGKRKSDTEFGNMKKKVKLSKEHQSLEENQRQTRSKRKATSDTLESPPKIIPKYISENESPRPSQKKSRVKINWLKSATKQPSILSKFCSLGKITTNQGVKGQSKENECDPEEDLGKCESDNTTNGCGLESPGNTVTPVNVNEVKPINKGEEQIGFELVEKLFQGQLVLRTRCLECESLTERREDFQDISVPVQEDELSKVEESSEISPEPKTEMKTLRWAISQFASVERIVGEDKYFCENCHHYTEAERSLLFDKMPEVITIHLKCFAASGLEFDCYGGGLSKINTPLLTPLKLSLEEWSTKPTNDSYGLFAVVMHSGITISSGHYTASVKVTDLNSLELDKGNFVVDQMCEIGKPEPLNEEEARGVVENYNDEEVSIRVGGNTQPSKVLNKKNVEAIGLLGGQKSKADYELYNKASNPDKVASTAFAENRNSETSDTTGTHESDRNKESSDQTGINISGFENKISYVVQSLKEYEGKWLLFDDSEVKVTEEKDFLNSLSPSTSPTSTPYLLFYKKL
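USP1/UAF1 complex at 1 nM was preincubated with compound for 15 min at room temperature, then Ub-Rho substrate (150nM final) was added. Fluorescence (480/540 nm) was read kinetically, 6 reads every 60 seconds.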
EPAC1 ag: EPAC1 (human) agonism | Potency, µM (doses to about 154 µM), usual class: activators | O95398 | AID 720707 | 360,000 compounds, 0.073% hits | EPAC1 agonist qHTS, biochemical assay; response scale: 100% = response to 6.5 mM cAMP; also: nearly all actives have a fitted effect of over 60% in size
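Compounds were pinned as a concentration titration into mixtures of EPAC1 (100 nM), BODIPY-GDP-loaded Rap1B (250 nM) and GDP (50 uM). After 5 min at room temperature, fluorescence was followed for 30 min; activity was scaled to 6.5 mM cAMP.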
BRCA1 expr up: activators of BRCA1 expression; AID 624202; MCF7-BRCA1-FFLuc reporter, luminescence, 48 h; response scale: scaled: vehicle 0%, 10 µM genistein 100%; Potency, µM (series often up to 46.1 µM), most hits filed as activators; 380,000 compounds, 1.1% hits; also: nearly all actives have a fitted effect of over 80% in size
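Activators of BRCA1 expression were detected as increased firefly luciferase luminescence in engineered MCF7 cells after 48 h compound incubation. Signals were scaled to genistein 10 microM as full activation.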
EPAC2 ag: activates human EPAC2 exchange factor | 360,000 compounds, 0.079% hits | Q8WZA2 | AID 720711 | Potency, µM (series often up to 154 µM), usual class: activators | EPAC2 activation, biochemical qHTS; response scale: 100% = 6.5 mM cAMP response; also: nearly all actives have a fitted effect of over 50% in size
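Fluorescence exchange assay: 100 nM EPAC2 with 250 nM RAP1B-BODIPY-GDP and 50 uM GDP; compounds tested as a concentration-titration series (qHTS). Loss of Rap1-bound BODIPY-GDP fluorescence read at 480/540 nm; data normalized to 6.5 mM cAMP.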
EPAC1 antagonist: blocks human EPAC1 exchange factor. 360,000 compounds, 0.14% hits. Potency, µM (doses to about 115 µM), usual class: inhibitors. EPAC1 GEF assay, Rap1b-BODIPY-GDP exchange fluorescence. O95398; also: nearly all actives have a fitted effect of over 50% in size
Large screens that a line does not name were inactive. Calls follow the shape of the dose curve; as a rule, active = well fitted curve in the direction sought with a large enough effect; inconclusive = small, poorly fitted or top-dose-only effect, or another doubt; inactive = no such curve, though single readings can be large; an effect the other way counts as inactive or inconclusive.

COc1ccc(C2=NOC(CNC(N)=S)C2)cc1 (stereo not given)	BRCA1 expr up 3.2µM
O=C(NOCc1ccccc1)c1ccccc1	BRCA1 expr up 1.3µM
CC1CCN(C(=O)CSc2nc3ccccc3[nH]2)CC1	BRCA1 expr up 3.5µM
Cc1csc2ncnc(N3CCN(S(=O)(=O)c4cccc(C(F)(F)F)c4)CC3)c12	none
Cc1ccc(-c2cc(C(=O)Nc3c(C(=O)c4ccccc4)oc4ccccc34)no2)cc1F	none (no result: EPAC2 antag, EPAC1 ag, BRCA1 expr up, EPAC2 ag, EPAC1 antagonist)
Cc1ccc(NC(=O)N2CCN(C)c3ncccc32)cc1C	none (no result: EPAC2 antag, EPAC1 ag, EPAC2 ag, EPAC1 antagonist)
CC1OC(Nc2cccc3ccccc23)C(O)C(O)C1O (stereo not given)	USP1 inh 22µM
CNC(=S)N1CCN(c2nc3ccccc3s2)CC1	BRCA1 expr up 7.08µM
COC(=O)N/N=C\c1ccc(OC/C=C/c2ccccc2)cc1	BRCA1 expr up 7.1µM
CCCNC(=O)C1(C)CCCN(Cc2ccccc2C#N)C1 (stereo not given)	none (no result: USP1 inh)
O=S(=O)(c1ccc(NC(=S)N/N=C/c2ccc(O)c(O)c2)cc1)N1CCOCC1	EPAC1 antagonist inconclusive
CC1(c2nnc(-c3cccc(Cl)c3)o2)CC(c2ccc(Cl)cc2)=NO1 (stereo not given)	none
Cc1ccc(C(=O)OCC(=O)NCCc2ccccc2)cc1C	none
O=C(CCNC(=O)c1ccccc1Cl)NCCCSc1ccccc1	none
O=C(COc1ccccc1C(=O)Nc1ccccc1)NC1CCCCC1	none (no result: EPAC2 antag, USP1 inh, EPAC1 ag, EPAC2 ag, EPAC1 antagonist)
COC(=O)c1ccc(COc2cccc(C)c2C)cc1	USP1 inh inconclusive, BRCA1 expr up 10µM
CCC(=O)NCCc1sc2nc(-c3ccc(OC)cc3)nn2c1C	BRCA1 expr up 5.01µM (no result: EPAC2 antag, EPAC1 ag, EPAC2 ag, EPAC1 antagonist)
N/C(=N\OC(=O)CSc1ccccc1)c1cccc([N+](=O)[O-])c1	BRCA1 expr up 13µM
O=C(CCc1ccccc1)Nc1ccc2ccccc2n1	BRCA1 expr up 7.08µM
O=S1(=O)C=C(Oc2ccc3ccccc3c2)c2ccccc21	EPAC2 antag 25µM
COc1ccc(C=C(C#N)C(=O)c2ccccc2)cc1	none (no result: USP1 inh)
COc1ccc(-c2nnc(SC(C)C(=O)Nc3ccc4c(c3)OCCO4)o2)cc1 (stereo not given)	BRCA1 expr up 10µM
C=CCN1C(=O)/C(=C/C=C2/N(CC)c3ccc(S(=O)(=O)N(C)C)cc3N2CC)SC1=S	USP1 inh 28µM, EPAC1 ag 100µM, EPAC2 ag 100µM
O=C(Nc1ccccc1F)c1ccc(Br)o1	none
COc1ccc(/[N+]([O-])=C/c2ccoc2)cc1	BRCA1 expr up 11.2µM
O=C(CCc1ccccc1)Nc1cccc(NC(=O)CCc2ccccc2)c1	none
CC(C)C(NC(=O)C1CCCCC1)C(=O)Nc1ccc2c(c1)OCCO2 (stereo not given)	BRCA1 expr up 4.47µM
O=[N+]([O-])c1cccc(/C=N/N2CCN(Cc3ccc(Cl)cc3)CC2)c1	none
COc1ccc(N2C(=O)[C@@H]3[C@H](C2=O)[C@H]2c4ccccc4C=CN2[C@@H]3C(C)=O)cc1	USP1 inh 16µM
COc1ccc(C(=O)Nc2cccc(/C=C(\CCC(=O)O)c3nc4ccccc4s3)c2)cc1	BRCA1 expr up inconclusive, EPAC1 antagonist 56µM
CC1CCCN(S(=O)(=O)c2ccc(C(=O)NC(C)c3ccccc3)cc2)C1 (stereo not given)	none
Cc1ccc(NC2=C/C(=N/S(=O)(=O)c3cccs3)c3ccccc3C2=O)cc1C	none
CC(=O)Nc1ccc(C(=O)COC(=O)C2CC2C)c(F)c1 (stereo not given)	BRCA1 expr up 6.31µM
O=C(NCCC1=CCCCC1)c1cc(S(=O)(=O)N2CCOCC2)ccc1Cl	none
COc1cc2c(cc1OC)-c1cc(NC3CCCCC3)nc(=O)n1CC2	EPAC2 ag 6.3µM
CCN1CCN(c2cc(C)c3cc(NC(=O)c4cc(OC)cc(OC)c4)ccc3n2)CC1	USP1 inh inconclusive, BRCA1 expr up 6.31µM
O=C(NCC(=O)N1CCN(c2ccccc2F)CC1)c1ccc(Br)o1	none
CC(C)(C)c1ccc(C(=O)NC(=S)N2CCOCC2)cc1	BRCA1 expr up 10µM
COc1ccc(C2CC2/C(=N/OC(=O)c2cccs2)c2ccccc2)cc1 (stereo not given)	BRCA1 expr up 7.08µM
O=C(Nc1ccon1)c1ccc(N2CCCCC2)c([N+](=O)[O-])c1	BRCA1 expr up 13µM
CCC(C(=O)NC1CCCC1)N(C(=O)c1snc(C(N)=O)c1N)c1ccc(OC)c(OC)c1 (stereo not given)	none
CC1CCN(c2ccc(C(=O)NCCc3ccccc3)cn2)CC1	BRCA1 expr up inconclusive
Cn1c(CNC(=O)c2ccco2)nnc1SCC(=O)N1CCN(c2ccccc2F)CC1	none
CC(=O)OCCn1c2nc(=O)[nH]c(=O)c-2nc2cc(C)c(C)cc21	USP1 inh 28µM, EPAC1 ag 50µM, EPAC2 ag 100µM
COC(=O)Cc1ccc2sc(-c3ccccc3)nc2c1	BRCA1 expr up 7.1µM
CCOC(=O)C(C(=O)OCC)C1N=C(N)N=C2Oc3ccccc3N21 (stereo not given)	BRCA1 expr up 13µM
C[C@@H]1CN([C@@H](C)CO)C(=O)CCCn2nncc2CO[C@H]1CN(C)S(=O)(=O)c1ccc2ccccc2c1	none
NC(=O)C1CCN(C(=O)CSc2nc3ccccc3[nH]2)CC1	none
COc1ccccc1NC(=O)c1sc2ncn(Cc3ccccc3Cl)c(=O)c2c1C	none (no result: EPAC2 antag, EPAC1 ag, BRCA1 expr up, EPAC2 ag, EPAC1 antagonist)
COc1ccc(CNc2ncccc2[N+](=O)[O-])cc1	BRCA1 expr up inconclusive
O=C(Nc1ccccc1Br)c1ccc(OC(=S)N2CCOCC2)cc1	BRCA1 expr up 7.94µM
COc1ccc(/C=C/C(=O)Nc2ccccc2)cc1OC	BRCA1 expr up 11.2µM
C/C=C/C(=O)N[C@@H]1c2ccccc2CC[C@@H]1OCc1ccccc1	none
Oc1ccccc1/C=N/N1CCN(c2ccccn2)CC1	BRCA1 expr up 10µM
O=C(Nc1ccc(Cl)c(Cl)c1)c1ccc(Cl)c(Cl)c1	none
CCCCC(CC)CN=C(N)NC(N)=NCCCCCCN=C(N)NC(N)=NCC(CC)CCCC (stereo not given)	EPAC2 antag inconclusive, USP1 inh 32µM, EPAC1 antagonist inconclusive
O=C(O)c1cc(-c2ccc3ccccc3c2)nc2ccc(F)cc12	BRCA1 expr up inconclusive
NS(=O)(=O)c1ccc(CCNC(=O)CCn2c(=O)c3cccn3c3cccnc32)cc1	none (no result: EPAC2 antag, EPAC1 ag, BRCA1 expr up, EPAC2 ag, EPAC1 antagonist)
COc1cccc(/C=N/NC(=O)c2cccc(N3CCCC3=O)c2)c1	BRCA1 expr up 8.9µM
O=C(Nc1cccc(F)c1)C1CCN(C(=O)c2ccco2)CC1	none
Cc1ccc(NC(=O)c2cc(-c3cc(F)ccc3OCC3CCCO3)n[nH]2)cc1NS(C)(=O)=O (stereo not given)	none (no result: USP1 inh)
Cc1ccccc1NC1=C/C(=N\S(=O)(=O)c2ccc(C(=O)O)cc2)c2ccccc2C1=O	EPAC2 antag 50µM, USP1 inh 1.3µM, EPAC1 antagonist 40µM
CCOc1ccc(/C=C/c2ccc3ccccc3n2)cc1OCC	none (no result: EPAC2 antag, USP1 inh, EPAC1 ag, EPAC2 ag, EPAC1 antagonist)
CCC(CO)Nc1ccn2nc(-c3cccs3)cc2n1 (stereo not given)	BRCA1 expr up 5.6µM (no result: USP1 inh)
COC(=O)c1ccccc1NC(=O)CN(c1ccccc1OC)S(C)(=O)=O	none (no result: EPAC2 antag, EPAC1 ag, EPAC2 ag, EPAC1 antagonist)
Cc1cc(CNC(=O)c2ccc3nc(Cc4ccccc4F)oc3c2)nn1C	BRCA1 expr up 8.9µM
O=C1C=CC(=O)c2c(O)c(N3CCN(CCO)CC3)c(Cl)c(O)c21	EPAC2 antag inconclusive, USP1 inh 2.8µM, EPAC1 antagonist 14µM

Screening results from PubChem.
